From PubChem BioAssay (NCI)
This is part of a sample that, as a whole, favours compounds with a hit. Of some 83,000 tested, about 20% had one in any assay.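 Step 1: grow cells in 96-well plates. Step 2: add test compound at a single concentration. Step 3: incubate 48 h. Step 4: record percent growth.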 Active and inactive are the calls of the source. The calls were made as follows: active = growth percent below 10; inactive = the rest.

Key:
Assay in all cases: NCI-60 one-dose screen, 48 h (100 = growth as untreated, 0 = no growth, -100 = all killed)
Conditions in all cases: 10 µM unless noted
NCI-H23 lung = tested on: NCI-H23 lung
NCI-H226 lung = tested on: NCI-H226 lung
NCI-H322M lung = tested on: NCI-H322M lung
HOP-62 NSCLC = tested on: HOP-62 NSCLC
NCI-H460 lung = tested on: NCI-H460 lung
HOP-92 NSCLC = tested on: HOP-92 NSCLC
NCI-H522 lung = tested on: NCI-H522 lung
A549/ATCC NSCLC = tested on: A549/ATCC NSCLC
786-0 renal = tested on: 786-0 renal
COLO 205 colon = tested on: COLO 205 colon
DU-145 prostate = tested on: DU-145 prostate
K-562 leukemia = tested on: K-562 leukemia
MALME-3M melanoma = tested on: MALME-3M melanoma
MDA-MB-231 breast = tested on: MDA-MB-231 breast
RXF 393 renal = tested on: RXF 393 renal
SF-268 CNS = tested on: SF-268 CNS
SF-295 CNS = tested on: SF-295 CNS
SF-539 CNS = tested on: SF-539 CNS
M14 melanoma = tested on: M14 melanoma
UACC-257 melanoma = tested on: UACC-257 melanoma

Measured: growth

CC(=O)[C@@]1(O)CC[C@H]2[C@@H]3CC[C@@H]4CC(=O)CC[C@]4(C)[C@H]3[C@@H](O)C[C@@]21C
inactive: NCI-H23 lung 96.9% | NCI-H226 lung 95.9% | NCI-H322M lung 105% | HOP-62 NSCLC 74.2% | NCI-H460 lung 110% | HOP-92 NSCLC 84.3% | NCI-H522 lung 88.4% | A549/ATCC NSCLC 81.7% | 786-0 renal 99.2% | COLO 205 colon 95.3% | DU-145 prostate 111% | K-562 leukemia 94.9% | MALME-3M melanoma 108% | MDA-MB-231 breast 99.6% | RXF 393 renal 105% | SF-268 CNS 99.1% | SF-295 CNS 91.9% | SF-539 CNS 96.8% | M14 melanoma 93%

CC1(C)OC2C(CO)OC(n3ccc(=O)[nH]c3=O)C2O1 (stereo not given)
inactive: NCI-H23 lung 102% | NCI-H226 lung 98.4% | NCI-H322M lung 92.5% | HOP-62 NSCLC 88.9% | NCI-H460 lung 100% | HOP-92 NSCLC 82.8% | NCI-H522 lung 81.5% | A549/ATCC NSCLC 73.2% | 786-0 renal 105% | COLO 205 colon 100% | DU-145 prostate 112% | K-562 leukemia 110% | MALME-3M melanoma 85.2% | MDA-MB-231 breast 92.9% | RXF 393 renal 113% | SF-268 CNS 102% | SF-295 CNS 104% | UACC-257 melanoma 75.7% | M14 melanoma 105%

CSCCC(NC(=O)C(Cl)Cl)C(=O)O (stereo not given)
inactive: NCI-H23 lung 99% | NCI-H226 lung 88.5% | NCI-H322M lung 99.6% | HOP-62 NSCLC 77.9% | NCI-H460 lung 114% | HOP-92 NSCLC 85.2% | NCI-H522 lung 86.8% | A549/ATCC NSCLC 80.5% | 786-0 renal 101% | COLO 205 colon 99.7% | DU-145 prostate 108% | K-562 leukemia 97.8% | MALME-3M melanoma 114% | MDA-MB-231 breast 99.3% | RXF 393 renal 97.1% | SF-268 CNS 99.1% | SF-295 CNS 98.1% | SF-539 CNS 96.1% | M14 melanoma 93.8%

Cc1ccc(N)c(S(=O)(=O)O)c1
inactive: NCI-H23 lung 98.6% | NCI-H226 lung 103% | NCI-H322M lung 93.8% | HOP-62 NSCLC 85.8% | NCI-H460 lung 104% | HOP-92 NSCLC 112% | NCI-H522 lung 156% | A549/ATCC NSCLC 125% | 786-0 renal 101% | COLO 205 colon 106% | DU-145 prostate 125% | K-562 leukemia 45.1% | MALME-3M melanoma 129% | MDA-MB-231 breast 109% | RXF 393 renal 108% | SF-268 CNS 115% | SF-295 CNS 116% | SF-539 CNS 98.2% | UACC-257 melanoma 101% | M14 melanoma 101%

CCOC(=O)CO
inactive: NCI-H23 lung 104% | NCI-H226 lung 99.8% | NCI-H322M lung 98.2% | HOP-62 NSCLC 104% | NCI-H460 lung 106% | HOP-92 NSCLC 95.6% | NCI-H522 lung 97% | A549/ATCC NSCLC 102% | 786-0 renal 105% | COLO 205 colon 117% | DU-145 prostate 120% | K-562 leukemia 97.4% | MALME-3M melanoma 87% | MDA-MB-231 breast 109% | RXF 393 renal 93.7% | SF-268 CNS 115% | SF-295 CNS 103% | SF-539 CNS 119% | UACC-257 melanoma 102% | M14 melanoma 104%

c1ccc(-c2ccc3ccccc3c2)cc1
inactive: NCI-H23 lung 100% | NCI-H226 lung 80.4% | NCI-H322M lung 85% | HOP-62 NSCLC 85.3% | NCI-H460 lung 102% | HOP-92 NSCLC 77% | NCI-H522 lung 57.1% | A549/ATCC NSCLC 84.2% | 786-0 renal 112% | COLO 205 colon 96.3% | DU-145 prostate 106% | K-562 leukemia 111% | MALME-3M melanoma 84.1% | MDA-MB-231 breast 91% | RXF 393 renal 103% | SF-268 CNS 89.9% | SF-295 CNS 102% | UACC-257 melanoma 94.7% | M14 melanoma 103%

Nc1ccc2ccccc2c1-c1c(N)ccc2ccccc12
active: COLO 205 colon 5.44% | RXF 393 renal 6.23%
inactive: NCI-H23 lung 41.6% | NCI-H226 lung 73.5% | NCI-H322M lung 39.7% | HOP-62 NSCLC 43% | NCI-H460 lung 20.2% | HOP-92 NSCLC 52.9% | NCI-H522 lung 37.1% | A549/ATCC NSCLC 19.9% | 786-0 renal 49.3% | DU-145 prostate 25.8% | K-562 leukemia 18.7% | MALME-3M melanoma 42.4% | MDA-MB-231 breast 43% | SF-268 CNS 54.1% | SF-295 CNS 13.8% | UACC-257 melanoma 18% | M14 melanoma 19.5%

Cc1ccc(C)c2c1CCC2=O
inactive: NCI-H23 lung 95.4% | NCI-H226 lung 91.4% | NCI-H322M lung 101% | HOP-62 NSCLC 93.2% | NCI-H460 lung 97.4% | HOP-92 NSCLC 94.7% | NCI-H522 lung 96.7% | A549/ATCC NSCLC 114% | 786-0 renal 99.6% | COLO 205 colon 114% | DU-145 prostate 102% | K-562 leukemia 133% | MALME-3M melanoma 103% | MDA-MB-231 breast 117% | RXF 393 renal 87.9% | SF-268 CNS 96.8% | SF-295 CNS 91.6% | SF-539 CNS 95.6% | UACC-257 melanoma 107% | M14 melanoma 95.7%

CCNC(=O)Oc1ccc[nH]c1=O
inactive: NCI-H23 lung 105% | NCI-H226 lung 115% | NCI-H322M lung 102% | HOP-62 NSCLC 102% | NCI-H460 lung 102% | HOP-92 NSCLC 94% | NCI-H522 lung 88.4% | A549/ATCC NSCLC 91.8% | 786-0 renal 100% | COLO 205 colon 117% | DU-145 prostate 117% | K-562 leukemia 93.4% | MALME-3M melanoma 103% | MDA-MB-231 breast 109% | RXF 393 renal 116% | SF-268 CNS 118% | SF-295 CNS 106% | SF-539 CNS 98.2% | UACC-257 melanoma 97.8% | M14 melanoma 102%
